Unmarked numbers belong to inactive results. Inconclusive results are not listed. The source made the active and inactive calls. Unless noted, the call rests on the fitted dose curve; in most records, active means well fitted curve in the direction sought with a large enough effect in the repeat runs; inconclusive means weak or mixed curves; inactive means no such curve, though single readings can be large; an effect the other way counts as inactive or inconclusive.

In PubChem BioAssay (Tox21) one finds Potency, outcome and activity change, positive = activation data, which are given here for seven compounds.

Test [1] addresses Luciferin 4-monooxygenase (Photinus pyralis) (UniProt P08659). Description: qHTS assay to identify small molecule inhibitors of firefly luciferase (AID 1224835). Further: nearly all actives have a fitted effect of over 25% in size. Further: potency means the concentration at half of the fitted maximal effect. In a few lines:
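Biochemical qHTS: compounds run as interplate titrations against purified firefly enzyme, with D-luciferin and ATP each at its KM concentration. Light output recorded by CCD imaging.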

A short description of test [2]: qHTS assay to identify small molecule agonists of the constitutive androstane receptor (CAR) signaling pathway - cell viability counter screen (AID 1224836). Further: nearly all actives have a fitted effect of over 45% in size. In a few lines: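 HepG2-CYP2B6-hCAR, 2500 cells/well, 4 h pre-incubation; cpd 15 conc + PK11195 0.75 uM final; 23 h, 37 C/5% CO2; CellTiter-Fluor, fluorescence.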
A general note: Quantitative high-throughput screening tests each substance at several concentrations.

The nature of test [3]: qHTS assay to identify small molecule antagonists of the constitutive androstane receptor (CAR) signaling pathway - cell viability counter screen (AID 1224837). Further: nearly all actives have a fitted effect of over 45% in size. In short, it runs like this: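 Cells are seeded, rested 4 hr at 37 C/5% CO2, dosed with compound (15-point series) and 50 nM CITCO, incubated a further 23 hr, and then CellTiter-Fluor reagent is added before fluorescence is read. The line is HepG2 with stable hCAR and CYP2B6-2.2kb.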

The target of test [4] is Nuclear receptor subfamily 1 group I member 3 (Homo sapiens) (UniProt Q14994). Description: qHTS assay to identify small molecule agonists of the constitutive androstane receptor (CAR) signaling pathway (AID 1224839).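 Further: HepG2 cells stably carrying human CAR and a CYP2B6 luciferase reporter; nearly all actives have a fitted effect of over 15% in size.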 In a few lines: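 HepG2-CYP2B6-hCAR cells, 2500/well, 4 h pre-incubation; compounds 15 conc.; PK11195 0.75 uM final; 24 h, 37 C/5% CO2; ONE-Glo luciferase read.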
Chain of Nuclear receptor subfamily 1 group I member 3 (Homo sapiens) (Q14994 whole entry, looked up): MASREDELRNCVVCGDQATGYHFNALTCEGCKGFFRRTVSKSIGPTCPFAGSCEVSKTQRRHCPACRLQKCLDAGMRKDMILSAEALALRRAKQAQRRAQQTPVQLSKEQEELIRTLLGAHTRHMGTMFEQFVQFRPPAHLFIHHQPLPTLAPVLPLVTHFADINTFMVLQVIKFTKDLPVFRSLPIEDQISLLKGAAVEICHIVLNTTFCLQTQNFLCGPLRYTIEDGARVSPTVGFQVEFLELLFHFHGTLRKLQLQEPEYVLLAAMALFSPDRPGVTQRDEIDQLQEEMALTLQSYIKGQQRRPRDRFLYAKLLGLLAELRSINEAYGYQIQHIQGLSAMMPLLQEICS

A short description of test [5]: qHTS assay to identify small molecule antagonists of the estrogen related receptor signaling pathway with the pleiotropic PPARgamma coactivator (PGC) from Tox21 10K library - cell viability counter screen (AID 1224840; active means well fitted cell-killing curve with a large enough effect in the repeat runs, not every such curve was filed as active; further: nearly all actives have a fitted effect of over 40% in size). In short, it runs like this:
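Cell viability is measured by CellTiter-Fluor fluorescence in PGC/ERR cells that receive compounds after a 6-hour attachment period and are then incubated 17.5 hours at 37 C.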

The nature of test [6]: qHTS assay to identify small molecule antagonists of the estrogen related receptor signaling pathway with the pleiotropic PPARgamma coactivator (PGC) from Tox21 10K library (AID 1224841; call rule not given here; further: actives are mostly falling curves and most rising ones were filed inactive; nearly all actives have a fitted effect of over 50% in size). In short, it runs like this: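 Cells stably carrying the PGC/ERR reporter, seeded at 2,000 per well, received pin-transferred compounds 6 h post-plating. Exposure lasted 18 h at 37 C. Signal: One-Glo luminescence.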

Test [7] is described as follows: qHTS assay to identify small molecule agonists of the estrogen related receptor signaling pathway with the pleiotropic PPARgamma coactivator (PGC) from Tox21 10K library (AID 1224842). Further: nearly all actives have a fitted effect of over 15% in size. In a few lines: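 PGC/ERR reporter cell line, 2,000 cells per well, incubated 6 h at 37 C before 23 nL compound in DMSO was added. After 18 h at 37 C, One-Glo luminescence read following 30 min at room temperature.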

In test [8] the target is Thyrotropin receptor (Homo sapiens) (UniProt P16473). Briefly: qHTS assay to identify small molecule agonists of the thyroid stimulating hormone receptor (TSHR) signaling pathway (AID 1224843; calls by dose curve; further: nearly all actives have a fitted effect of over 45% in size). In a few lines: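 Agonist-mode screen: TSHR HEK293 cells received test chemicals for half an hour at room temperature, then HTRF cAMP detection reagents for one hour prior to fluorescence measurement. Each chemical ran as a 15-concentration series, triplicated.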
Chain of Thyrotropin receptor (Homo sapiens) (P16473 whole entry, looked up): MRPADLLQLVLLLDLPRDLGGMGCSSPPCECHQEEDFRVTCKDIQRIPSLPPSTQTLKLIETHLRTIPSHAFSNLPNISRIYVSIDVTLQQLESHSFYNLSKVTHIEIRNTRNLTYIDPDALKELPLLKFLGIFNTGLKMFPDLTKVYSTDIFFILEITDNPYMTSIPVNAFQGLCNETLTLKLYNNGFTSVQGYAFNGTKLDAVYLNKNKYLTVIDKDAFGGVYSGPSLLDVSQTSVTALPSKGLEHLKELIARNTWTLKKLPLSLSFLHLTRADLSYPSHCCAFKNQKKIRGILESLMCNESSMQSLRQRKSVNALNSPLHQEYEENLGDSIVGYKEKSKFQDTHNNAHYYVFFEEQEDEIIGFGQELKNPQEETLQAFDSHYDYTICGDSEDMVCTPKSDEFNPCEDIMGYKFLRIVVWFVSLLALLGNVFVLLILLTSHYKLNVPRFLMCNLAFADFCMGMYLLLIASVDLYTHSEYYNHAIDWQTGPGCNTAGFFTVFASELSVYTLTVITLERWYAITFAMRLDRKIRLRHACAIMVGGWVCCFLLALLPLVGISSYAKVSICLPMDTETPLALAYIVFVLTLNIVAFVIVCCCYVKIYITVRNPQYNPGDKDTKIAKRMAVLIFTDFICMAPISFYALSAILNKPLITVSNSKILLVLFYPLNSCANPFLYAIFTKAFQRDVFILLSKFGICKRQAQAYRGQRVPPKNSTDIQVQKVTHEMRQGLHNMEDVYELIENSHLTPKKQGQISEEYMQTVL

Test [9] is described as follows: qHTS assay to identify small molecule agonists of the hypoxia (HIF-1) signaling pathway - cell viability counter screen (AID 1224844; calls by dose curve; further: nearly all actives have a fitted effect of over 50% in size). In a few lines:
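Viability counter screen: HRE-bla ME-180 cells plated 5 hrs before compound addition, treated 17 hrs at 37C and 5% CO2, then CellTiter-Glo added after the FRET reporter read; luminescence after 30 min.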

A short description of test [10]: qHTS assay to identify small molecule agonists of H2AX (AID 1224845; active means well fitted activation curve with a large enough effect in the signal ratio in the repeat runs, not every such curve was filed as active; the % refers to the signal ratio). In a few lines:
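Wild-type CHO-K1 cells, plated overnight, exposed 3hr at 37C to 15 concentrations (0.76% DMSO final). Lysed, then HTRF anti-pH2AX (S139) cryptate and anti-H2AX-d2 antibodies, 24 hr room temperature; 665/620 nm emission read.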

Test [11] in a line: qHTS assay to identify small molecule agonists of the hypoxia (HIF-1) signaling pathway (AID 1224846; active means well fitted activation curve with a large enough effect in the signal ratio in the repeat runs, not every such curve was filed as active; the % refers to the signal ratio). In a few lines:
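Agonist mode reporter screen. ME-180 cells stably expressing bla under HRE control received test compounds in DMSO for 17 hrs (37C, 5% CO2), and beta-lactamase activity was then detected with the CCF4-AM FRET substrate.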

Test [12] can be described thus: qHTS assay to identify small molecule antagonists of the estrogen related receptor (ERR) signaling pathway from Tox21 library (AID 1224848). Further: nearly all actives have a fitted effect of over 50% in size. In a few lines: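 Quantitative high-throughput format: ERR reporter cells (2,000/well) pre-incubated 6 h, treated 18 h at 37 C with compounds in DMSO alongside positive and negative controls, then read by ONE-Glo luminescence.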

A short description of test [13]: qHTS assay to identify small molecule agonists of the estrogen related receptor (ERR) signaling pathway from Tox21 library (AID 1224849; calls by dose curve; further: nearly all actives have a fitted effect of over 15% in size). The note with it: ERR reporter cell line, ONE-Glo luciferase, 18 h; at 92.4 µM (top of the series) unless noted. In short, it runs like this: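 Quantitative HTS in agonist format: NTP ERR cell line, compounds transferred in DMSO after 6 h plating, 18 h incubation at 37 C, ONE-Glo luminescence endpoint.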

Test [14] in a line: qHTS RealTime-Glo MT Cell Viability Assay in HepG2 cells - 24 hour (AID 1224867). Further: nearly all actives have a fitted effect of over 50% in size. In short, it runs like this:
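HepG2 cells were seeded at 600 cells/well together with NanoLuc luciferase and a cell-permeant prosubstrate, preincubated 5 h at 37 C/5% CO2, then pin-dosed with compounds in DMSO. Nonlytic luminescence from viable cells was read at each time point.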

Test [15] is described as follows: qHTS RealTime-Glo MT Cell Viability Assay in HEK293 cells - 32 hour (AID 1224868). In short, it runs like this:
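HEK293 cells were seeded at 600 cells/well together with NanoLuc luciferase and cell-permeant prosubstrate, preincubated 5 h at 37 C/5% CO2, then given compound in DMSO by pintool. Luminescence from viable-cell prosubstrate reduction was read repeatedly over 40 h.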

Test [16] can be described thus: A CellTox Green Cytotoxicity Assay to monitor cytotoxicity in HEK293 cells - 0 hour (AID 1224869). Further: nearly all actives have a fitted effect of over 50% in size. In a few lines: (§1)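 Dead-cell fluorescence measured kinetically: asymmetric cyanine dye, HEK293, 600 cells/well, 5 h settle, 23 nL cpd/DMSO, 37 C, reads 0–40 h every 8 h.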
Test [17] in a line: qHTS RealTime-Glo MT Cell Viability Assay in HepG2 cells - 40 hour (AID 1224870). Further: nearly all actives have a fitted effect of over 50% in size. In a few lines:
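HepG2 cells (600/well) mixed with RealTime-Glo MT reagent, settled 5 h at 37 C/5% CO2 before compound addition. Nonlytic NanoLuc luminescence from viable-cell prosubstrate reduction read repeatedly during 40 h treatment at 37 C.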

The nature of test [18]: A CellTox Green Cytotoxicity Assay to monitor cytotoxicity in HEK293 cells - 40 hour (AID 1224871). Further: nearly all actives have a fitted effect of over 45% in size. In short, it runs like this:
as §1

In test [19] the target is Nuclear receptor subfamily 1 group I member 3 (Homo sapiens) (UniProt Q14994). Description: qHTS assay to identify small molecule antagonists of the constitutive androstane receptor (CAR) signaling pathway (AID 1224838).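 Further: HepG2 cells stably expressing hCAR with CYP2B6 luciferase reporter stimulated by CITCO; nearly all actives have a fitted effect of over 40% in size.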 In a few lines:
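Luminescence from a CYP2B6-2.2kb promoter reporter in hCAR-expressing HepG2 cells reflects CAR signaling. Cells received compounds at 15 concentrations and 50 nM CITCO (final), then incubated 24 h at 37 C/5% CO2.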

Test [20] in a line: qHTS assay to identify small molecule agonists of H2AX - cell viability counter screen (AID 1224847; calls by dose curve; further: top concentration of the series differs between compounds; nearly all actives have a fitted effect of over 30% in size). In a few lines: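 Cells plated first: CHO-K1, 1000 per well in 10% FBS medium, incubated overnight at 37C. Then 15-point compound titration added (final DMSO 0.76%) for 3 hr. Finally CellTiter-Glo added and luminescence read.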
On the % scale 0 is the no-effect control and ±100 the full control effect.

Chain of Luciferin 4-monooxygenase (Photinus pyralis) (P08659 whole entry, looked up): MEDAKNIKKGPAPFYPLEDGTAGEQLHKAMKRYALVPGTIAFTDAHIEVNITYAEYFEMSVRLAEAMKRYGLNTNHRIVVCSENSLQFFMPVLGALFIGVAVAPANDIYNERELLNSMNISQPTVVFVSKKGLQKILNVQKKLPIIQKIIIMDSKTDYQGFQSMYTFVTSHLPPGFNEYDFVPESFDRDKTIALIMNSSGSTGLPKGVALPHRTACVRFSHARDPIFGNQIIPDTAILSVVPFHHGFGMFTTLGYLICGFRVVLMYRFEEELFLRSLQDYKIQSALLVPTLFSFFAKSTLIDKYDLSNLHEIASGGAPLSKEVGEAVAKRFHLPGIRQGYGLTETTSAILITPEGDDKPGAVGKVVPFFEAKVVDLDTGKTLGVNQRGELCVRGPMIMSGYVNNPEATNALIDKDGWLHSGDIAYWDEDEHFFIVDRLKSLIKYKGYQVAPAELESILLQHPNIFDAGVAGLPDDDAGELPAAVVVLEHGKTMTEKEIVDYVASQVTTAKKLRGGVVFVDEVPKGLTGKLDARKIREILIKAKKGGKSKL

With `O=C(CCCl)NCc1ccccc1`, the Potency entry in test [1], in test [2], in [3], in test [4], in test [5] and in [6] was “inactive” each time. The Potency entry in test [7], in [8], in [9], in test [10], in test [12] and in test [14] was “inactive” in each case. The Potency result in test [15], in test [16], in [17] and in test [18] was “inactive” each time. Besides, the compound was classed as inactive in test [11]. Further, the activity change, positive = activation in test [13] is 5.97% [at 42.5 µM].

Take `Cc1cc2nc(N)sc2cc1C`: the Potency in [1] is 5.69 µM (active). Moreover, the Potency entry in test [2], in test [3], in test [19], in test [5], in [8] and in test [9] was “inactive” in each case. In addition, the Potency entry in test [14], in test [15], in test [16], in test [17] and in test [18] was “inactive” each time. Also, the compound was classed as inactive in [11].

On to `CCCNC(C)(C)COC(=O)c1ccccc1`, for which the Potency result in [1], in [2], in test [3], in test [19], in test [5] and in test [6] was “inactive” throughout. The Potency entry in test [7], in [8], in test [9], in [10], in test [12] and in test [14] was “inactive” each time. Besides, the Potency result in [15], in test [16], in test [17] and in test [18] was “inactive” each time. For the same compound, the call in test [11] was inactive. Besides, the activity change, positive = activation in test [13] is 5.73% [at 42.5 µM].

On to `C1CSCCS1`, for which the Potency result in test [1], in test [2], in test [3], in test [4], in [5] and in test [6] was “inactive” each time. For the same compound, the Potency entry in [7], in test [8], in [9], in test [10], in test [20] and in test [12] was “inactive” in each case. The Potency entry in test [14], in test [15], in [16], in test [17] and in [18] was “inactive” in each case. The call in test [11] was inactive. The activity change, positive = activation in [13] is 3.63%.

Consider `CCCCCCCCCC/C=C/C#N`, for which the Potency entry in test [1], in test [2], in [3], in test [4], in test [5] and in [6] was “inactive” each time. For the same compound, the Potency entry in [7], in [8], in test [9], in [10], in [20] and in test [12] was “inactive” in each case. Further, the Potency entry in test [14], in [15], in [16], in test [17] and in test [18] was “inactive” throughout. Besides, in test [11], the result was inactive. Also, in test [13], the activity change, positive = activation is -1.03%.

For `CCOC(=O)c1cc(=O)c2c(OCC(COc3cccc4oc(C(=O)OCC)cc(=O)c34)OC(=O)[C@@H](N)CCCCN)cccc2o1`, the Potency result in test [1], in test [2], in [3], in test [19], in test [5] and in test [6] was “inactive” each time. Besides, the Potency result in test [7], in test [8], in test [9], in test [20], in test [12] and in test [14] was “inactive” in each case. Further, the Potency entry in test [15], in test [16], in [17] and in test [18] was “inactive” throughout. Besides, the outcome in test [11] was inactive. The activity change, positive = activation in test [13] is 8.23% [at 42.5 µM].

Consider `CCCOCCC`, for which the Potency result in test [1], in test [2], in test [3], in test [19], in test [5] and in test [8] was “inactive” throughout. The Potency result in test [9], in [10], in test [20], in test [14], in [15] and in [16] was “inactive” in each case. The Potency result in [17] and in test [18] was “inactive” each time. Moreover, the compound was called inactive in test [11].
